Bioassay records from PubChem BioAssay.
CF NFkB inh = inhibitors of cystic fibrosis induced NF-kB; KKLEB NF-kB-GFP reporter, PAF-induced, GFP fluorescence overnight; inhibition, % at 5 µM; 0.86% of 360,000 active;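 active = at least 50% inhibition at 5 µM, scaled per plate between neutral and stimulator controls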;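 note: PAF is a Pseudomonas aeruginosa culture filtrate used as stimulus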
HIF-2a block = inhibitors of HIF-2a; 0.72% of 360,000 active; 786-0 RCC cells HIF-2a reporter, luciferase luminescence, overnight; inhibition, % at 18.8 µM;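 active = inhibition of the luminescence signal of 40% or more relative to plate controls, in a single-dose primary screen at 18.75 µM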
KKLEB cytotox = counter-screen for CF NF-kB inhibitors: cytotoxicity. KKLEB CF airway cells viability, ATPlite luminescence, overnight; stronger effect = lower value; cells stimulated with P. aeruginosa culture filtrate. activity change (cytotoxicity), % at 5 µM. 0.36% of 360,000 active. AID 602141;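 active = corrected activity change at or below -50% at 5 µM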
Peg3 prom inh-1 = inhibitors of Peg3 promoter; HeLa PEG-Prom luciferase reporter, luminescence, overnight; inhibition, % at 20 µM; 1.7% of 360,000 active;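 active = inhibition of at least 50% at 20 µM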
TWEAK Fn14 block = blocks TWEAK-Fn14 interaction in a reporter cell assay | AID 1159606 | 2% of 360,000 active | TWEAK-stimulated Fn14 reporter cells, luciferase luminescence, 8 h | inhibition, % at 10 µM; in the data active = inhibition above about 50%
TROY NFkB inh = blocks TROY-dependent signaling in reporter cells; Q293 LMP1-TROYcd NF-kB luciferase reporter, 4 h; inhibition, % at 10 µM; 0.98% of 360,000 active; AID 1347056;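 active = compounds whose plate-normalised and pattern-corrected inhibition of the luciferase reporter signal at the single screening dose is 50% or more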
Peg3 prom inh-2 = Peg3 promoter inhibition confirmation | shares compounds with Peg3 prom inh-1 | HeLa PEG-Prom luciferase reporter, luminescence, overnight | inhibition, % at 20 µM | 84% of 1,300 active | AID 602417;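 active = at 20 µM dose, 40% or more inhibition averaged across four replicates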
Large screens that a line does not name were inactive (follow-up assays come after a bar, where shown). Hits are enriched below; roughly 4% of the tested compounds scored in any of these assays.

COc1ccc(CCN(C)CC(=O)Nc2cc(C)nc3ccccc23)cc1OC	none
O=C1c2cccc(NCCNCCO)c2C(=O)c2cccc(NCCNCCO)c21	HIF-2a block 78, Peg3 prom inh-1 99 | Peg3 prom inh-2 inactive
O=C(CNc1ccccc1)N/N=C/c1c(O)ccc2ccccc12	Peg3 prom inh-1 63.6 | Peg3 prom inh-2 68.0
O=C(CCS(=O)(=O)c1ccccc1)Nc1nc2cc3c(cc2s1)OCCO3	none
COc1ccc(NC(=O)CN2CCC(NC(=O)C3CCCCC3)CC2)c([N+](=O)[O-])c1	none
COc1ccc(-c2cc(C(=O)N3CCN(c4ccccc4F)CC3)c3ccccc3n2)c(OC)c1	Peg3 prom inh-1 50.9 | Peg3 prom inh-2 51.7
CCOC(=O)C1CSC(CC(=O)Nc2ccc(OC(F)(F)F)cc2)C(=O)N1 (configuration not stated)	none
CC(=O)N1N=C(c2ccco2)CC1c1cccs1 (configuration not stated)	none
C=C1CCC2C(C)(C(=O)O)CCCC2(C)C1CCC(CO)CCO (configuration not stated)	Peg3 prom inh-1 107
O=C1c2ccccc2CCCC12N=NCC2c1cccc2ccccc12 (configuration not stated)	none
COc1ccc(-c2nc(NC(=O)c3n[nH]c(=O)c4ccccc34)sc2C)cc1	Peg3 prom inh-1 59.6 | Peg3 prom inh-2 48.1
O=S(=O)(NC(=NC1CCCCC1)c1ccccc1)c1ccccc1	none
CCn1c(SCC(=O)Nc2cccc(C)c2)nc2c(c1=O)SC(C)C2 (configuration not stated)	none
Cc1ccc(S(=O)(=O)NC(=NCc2ccccc2)c2ccc(F)cc2)cc1	Peg3 prom inh-1 51
Cc1ccc(-c2nn(-c3ccccc3)cc2CSC(=N)N)cc1	Peg3 prom inh-1 101 | Peg3 prom inh-2 41
Cc1nn(C)c(C)c1NC(=O)CSc1nc(Cc2ccccc2)nc2c1cnn2-c1ccccc1	Peg3 prom inh-1 96 | Peg3 prom inh-2 inactive
O=S(=O)(c1cccc(F)c1)N1CCN(c2nc(-c3cccnc3)nc3ccccc23)CC1	Peg3 prom inh-1 53 | Peg3 prom inh-2 55
CCOc1ccc(-c2ccc(SCC(=O)Nc3nnc(CC)s3)nn2)cc1	none
NCCc1c(-c2ccccc2)n(-c2ccccc2)c2ccccc12	Peg3 prom inh-1 107 | Peg3 prom inh-2 99
NC(=O)C1CCN(S(=O)(=O)c2ccc3c(c2)OCCO3)CC1	none
Cc1cc(C)c2nc(N(CCCN(C)C)C(=O)c3ccc(S(=O)(=O)N4CCCCCC4)cc3)sc2c1	Peg3 prom inh-1 80 | Peg3 prom inh-2 99
O=c1oc2ccccc2c2oc3cc(O)c(O)cc3c12	none
CC(OC(=O)c1cc(=O)c2ccccc2o1)C(=O)c1ccccc1 (configuration not stated)	none
COC(=O)COc1ccc(S(=O)(=O)N2CCOCC2)cc1C	none
Clc1ccc(CN2CCc3c([nH]c4ccccc34)C2)cc1Cl	Peg3 prom inh-1 81.4 | Peg3 prom inh-2 inactive
C=C(C)c1nc(Oc2ccccc2)nc(Oc2ccccc2)n1	Peg3 prom inh-1 106
O=C(Nc1nccs1)c1cc2c(s1)CCCCC2	HIF-2a block 51, KKLEB cytotox -54, Peg3 prom inh-1 58, TWEAK Fn14 block 100, TROY NFkB inh 78 | Peg3 prom inh-2 inactive
COc1cc(/C(C)=N/N2CCN(Cc3ccc(C)cc3)CC2)ccc1O	none
COCC(C)n1c(C)cc(C(=O)COC(=O)c2cccn2C)c1C (configuration not stated)	Peg3 prom inh-1 56, TWEAK Fn14 block 94, TROY NFkB inh 82 | Peg3 prom inh-2 45
CCOC(=O)c1c(NC(=O)CSc2nnnn2-c2ccccc2OCC)sc2c1CC(C)(C)NC2(C)C	Peg3 prom inh-1 79.5 | Peg3 prom inh-2 86.2
COC(=O)c1c(C)oc2ccc(N(C(=O)c3ccncc3)S(=O)(=O)c3ccccc3)cc12	none
COc1ccccc1CN1CC(C(=O)NCc2c(F)ccc(C)c2F)CCC1=O (configuration not stated)	none
COc1ccc(CNn2c(-c3cccc(C)c3)nc3ccccc3c2=O)cc1OC	Peg3 prom inh-1 56.5 | Peg3 prom inh-2 inactive
Nc1c(C(=O)Nc2cccc(C(=O)O)c2)sc2nc3c(cc12)CCCC3	HIF-2a block 77, Peg3 prom inh-1 69 | Peg3 prom inh-2 55
CCOC(=O)C(NC(=O)c1ccccc1)(Nc1cccc(C)n1)C(F)(F)F (configuration not stated)	none
CC(C)(C)c1ccc(CC(=O)N2CCC2(C)C(=O)NCc2cccc3ccccc23)cc1 (configuration not stated)	Peg3 prom inh-1 52
CC1CCC2C(=O)N(c3ccc(NC4CCN(Cc5ccccc5)CC4)c([N+](=O)[O-])c3)C(=O)C2C1 (configuration not stated)	none
CNc1ccc(Br)cc(C(=O)/C=C/c2ccc(OC)cc2OC)c1=O	none
OC1(c2ccc(Cl)c(Cl)c2)C[n+]2ccccc2N1Cc1ccccc1 (configuration not stated)	Peg3 prom inh-1 95 | Peg3 prom inh-2 90
CC(C)c1ccc(NC(=O)CSc2nc(-c3ccccc3F)nc3nc[nH]c23)cc1	Peg3 prom inh-1 60 | Peg3 prom inh-2 inactive
O=C(CCCCCCCCC(=O)N1CCCCC1)N1CCCCC1	none
Cc1ccc(-c2nc(-c3ccccn3)no2)cc1Cl	HIF-2a block 76.6, KKLEB cytotox -67.0, Peg3 prom inh-1 92.9, TWEAK Fn14 block 103.7, TROY NFkB inh 82.1 | Peg3 prom inh-2 71.9
COc1ccc(C2=NOC(C(=O)NCc3cccnc3)C2)cc1OC (configuration not stated)	none
Cc1ccc(-c2cc3c(N=O)c4ccccc4c-3n[nH]2)cc1	HIF-2a block 68, KKLEB cytotox -81, Peg3 prom inh-1 59, TWEAK Fn14 block 103, TROY NFkB inh 88 | Peg3 prom inh-2 69
Cc1ccc(NC(=O)C[n+]2ccccc2)cc1[N+](=O)[O-]	none
COc1cc(/C=C2\SC(=S)N(CCC(=O)N3CCCCC3)C2=O)cc(OC)c1OC	Peg3 prom inh-1 67.8 | Peg3 prom inh-2 47.1
CCCNc1c(NS(=O)(=O)c2ccc(C3CCCCC3)cc2)c(=O)oc2ccccc12	none
COc1cccc(-c2cccc(-c3nc(C(=O)NCc4ccc(Oc5ccccc5)cc4)cc4c3[C@H](CCO)N(S(=O)C(C)(C)C)C4)c2)c1 (some centres not stated)	Peg3 prom inh-1 73.1 | Peg3 prom inh-2 inactive
O=C(O)c1cccc(-c2noc(-c3cccc(Cl)c3)n2)c1	HIF-2a block 79, Peg3 prom inh-1 54
